These results are taken from PubChem BioAssay (NCI).

A short description of experiment [1]: NCI Yeast Anticancer Drug Screen. Data for the rad50 strain (AID 155).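 Further: 0% = growth of vehicle-only cultures of the same strain.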 Conditions: S. cerevisiae rad50 strain growth inhibition; at 50.0 µM; active compounds read high. A digest of the protocol:
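Cells are treated with compound, grown, and their growth is then scored against vehicle-only cultures of the same repair-deficient yeast strain.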

A short description of experiment [2]: NCI Yeast Anticancer Drug Screen. Data for the mec2-1 strain (AID 157). Conditions: S. cerevisiae mec2-1 strain, at 50.0 µM, active compounds read high. The method in brief:
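Cells of the genetically defined mec2-1 yeast strain are incubated with test compound. Inhibition of growth is calculated against vehicle-treated controls.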

Experiment [3] is described as follows: NCI Yeast Anticancer Drug Screen. Data for the sgs1 mgt1 strain (AID 161).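 Further: 0% = growth of cultures given vehicle only.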 Conditions: S. cerevisiae sgs1 mgt1 strain, at 50.0 µM, active compounds read high. A digest of the protocol: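 Genetically altered yeast, compound exposure, growth inhibition relative to vehicle.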
A short description of experiment [4]: NCI Yeast Anticancer Drug Screen. Data for the cln2 rad14 strain (AID 165).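 Further: 0% = growth equal to vehicle treated cultures.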 Conditions: S. cerevisiae cln2 rad14 strain, at 50.0 µM, active compounds read high. The method in brief:
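The screen exposed genetically defined yeast (cln2 rad14) to test compounds and scored growth inhibition relative to vehicle-treated controls.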

Experiment [5] is described as follows: NCI Yeast Anticancer Drug Screen. Data for the bub3 strain (AID 167). Conditions: S. cerevisiae bub3 mutant strain, at 50.0 µM, active compounds read high. A digest of the protocol:
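Part of a panel of yeast mutants defective in DNA damage repair or cell cycle regulation. Each strain is grown with compound, and inhibition is calculated relative to solvent-treated cultures.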

The nature of experiment [6]: NCI Yeast Anticancer Drug Screen. Data for the mlh1 rad18 strain (AID 175). To be noted: S. cerevisiae mlh1 rad18 strain growth inhibition; at 50.0 µM; active compounds read high. A digest of the protocol: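 Compound-treated yeast growth, normalised to vehicle controls. Strain bears defined DNA repair mutations.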

Each structure is given as a SMILES string. Compounds without any hit were thinned out: in the full panel of roughly 79,000, 15% have a hit. Unmarked numbers belong to inactive results. The source made the active and inactive calls. No stated cut-off is given here; in the data, active means growth inhibition above about 70%; inactive means the rest.

Take `Cc1cc(=O)[nH]c(N/N=C2/CCCCC2C)n1` (stereo unspecified): the growth inhibition in experiment [1] was -29.4%; in experiment [2], -25%; in experiment [3], -7.05%; in experiment [4] it was -0.6%; in experiment [5], -24.3%; in experiment [6] it was -21.8%.
Regarding `C/C(=N\S(=O)(=O)c1ccc([N+](=O)[O-])cc1)OCC(C)C`, the growth inhibition in experiment [1] was 11.2%; in experiment [2], -8.4%; in experiment [3] it was 14.7%; in experiment [4], -47.9%; in experiment [5], 10.7%; in experiment [6], 2.25%.
`CSC(SC)=C1Sc2cccc(Cl)c2S1`: the growth inhibition in experiment [1] was 1.65%; in experiment [2], 11.3%; in experiment [3], 29.2%; in experiment [4], -14.7%; in experiment [5] it was -15.1%; in experiment [6], -13.8%.
As to `CC(C)C1CCC(C)(C(N)=O)C1` (stereo unspecified), the growth inhibition is 8.2% in experiment [1]; 2.65% in experiment [2]; -1.3% in experiment [3]; -23.4% in experiment [4]; -8.25% in experiment [5]; -2.1% in experiment [6].
In the case of `N#CC(NC(=O)NCCCl)c1ccccc1` (stereo unspecified), the growth inhibition was -8.8% in experiment [1]; -12.2% in experiment [2]; -1.4% in experiment [3]; -41.1% in experiment [4]; 11.4% in experiment [5]; 2.6% in experiment [6].
Take `Cc1nc2nnc(N)n2nc1C`: the growth inhibition in experiment [1] is 10.1%; in experiment [2], -6.15%; in experiment [3] it was 3.75%; in experiment [4] it was -22%; in experiment [5], 8.45%; in experiment [6] it was 4.05%.
With `O=C(Cl)C1C2C=CC(C2)C1C(=O)Cl` (stereo unspecified), the growth inhibition in experiment [1] is 3.1%; in experiment [2], -20.4%; in experiment [3], -2.35%; in experiment [4] it was -9.15%; in experiment [5] it was 15.6%; in experiment [6] it was 2.55%.
As for `FC(F)(F)c1cc(Cl)c2ccc3ccccc3c2n1`, the growth inhibition is 8.65% in experiment [1]; 5.3% in experiment [2]; 1.9% in experiment [3]; -62.4% in experiment [4]; 3.65% in experiment [5]; -12.8% in experiment [6].
Regarding `CCCCCCCCCCCCOC1C(COCCN2CCCCC2)OC2OC(C)(C)OC21` (stereo unspecified), the growth inhibition was 92.6% (active) in experiment [1]; 93.4% (active) in experiment [2]; 89.7% (active) in experiment [3]; 90% (active) in experiment [4]; 88% (active) in experiment [5]; 90.2% (active) in experiment [6].
Consider `Nc1cccc2c([N+](=O)[O-])cccc12`, for which the growth inhibition is 62.7% in experiment [1]; 34.4% in experiment [2]; 62.8% in experiment [3]; 31.2% in experiment [4]; 17% in experiment [5]; 60.2% in experiment [6].
Take `CCCC(=O)Oc1ccc(C(=O)OC)cc1`: the growth inhibition was 8.4% in experiment [1]; -10.8% in experiment [2]; -11.9% in experiment [3]; -24.8% in experiment [4]; -16.4% in experiment [5]; 13.3% in experiment [6].
Take `CCCCCCCCCCCCCCCCOC(=O)c1cc([N+](=O)[O-])cc([N+](=O)[O-])c1Sc1ncnc2nc[nH]c12`: the growth inhibition in experiment [1] was -3.8%; in experiment [2], -7.8%; in experiment [3], 3.5%; in experiment [4] it was -2.35%; in experiment [5] it was -21.2%; in experiment [6], -32.2%.
On to `O=C1CC2C(=O)N(Cc3ccccc3)C(=O)C2C(=O)N1` (stereo unspecified), for which the growth inhibition in experiment [1] was -3.1%; in experiment [2], -12.9%; in experiment [3], -5.3%; in experiment [4], 1.85%; in experiment [5], -3.1%; in experiment [6], 1.25%.
As to `O=C(CBr)c1cc2ncccc2c2ccccc12`, the growth inhibition in experiment [1] is 46.6%; in experiment [2] it was 51%; in experiment [3], 62.2%; in experiment [4] it was 98.6% (active); in experiment [5] it was 99% (active); in experiment [6], 68.9%.
On to `CCCCCCCCCCCCCCCC(=O)OC/C=C/COC(=O)c1ccccc1`, for which the growth inhibition in experiment [1] is 22.9%; in experiment [2], -9.7%; in experiment [3], -6.25%; in experiment [4], -2.95%; in experiment [5], 2.65%; in experiment [6] it was -13%.
With `COc1cccc(N=N/C(=N/NC(=O)c2cc(Cl)ccc2O)c2ccc(N(CCC#N)CCC#N)cc2C)c1`, the growth inhibition in experiment [1] is -18.9%; in experiment [2], -16.8%; in experiment [3], -18.9%; in experiment [4], -18.6%; in experiment [5], -17.9%; in experiment [6] it was -47.6%.
Regarding `COc1cccc(-c2nc(-c3cnccn3)n(Cc3ccccc3)n2)c1`, the growth inhibition in experiment [1] was -49.1%; in experiment [2], -60.7%; in experiment [3], -59.8%; in experiment [4] it was -22%; in experiment [5] it was -46.5%; in experiment [6], -38.8%.
For `CCCCc1c2c(nc3c1CCC/C3=C\c1ccccc1)/C(=C/c1ccccc1)CCC2`, the growth inhibition in experiment [1] was -5.05%; in experiment [2], 16.9%; in experiment [3], -1.3%; in experiment [4] it was 9.7%; in experiment [5], -0.55%; in experiment [6], 22.3%.
As to `O=C(O)c1cncc(C(=O)O)c1`, the growth inhibition in experiment [1] is -37%; in experiment [2] it was -12.7%; in experiment [3], -14.7%; in experiment [4], -7.6%; in experiment [5], -47.5%; in experiment [6], -24.6%.
`CCN(CC)CCCNc1c2c(nc3ccc(Cl)cc13)CCCC2`: the growth inhibition is -20.1% in experiment [1]; -9.35% in experiment [2]; 0.6% in experiment [3]; -8.1% in experiment [4]; -11.8% in experiment [5]; 2.75% in experiment [6].
On to `Nc1c(Br)cc(Br)c(C(=O)O)c1Br`, for which the growth inhibition in experiment [1] was 6.35%; in experiment [2], -16.1%; in experiment [3], 10.8%; in experiment [4], 2.8%; in experiment [5], -15.2%; in experiment [6], -1.75%.
